PubChem BioAssay (EPA / NIEHS)
Activity calls are given as the source filed them. The calls were made as follows: active = hit-call score of the fitted dose curve at least 0.9, where 1 is the maximum; inconclusive = response in the unintended direction; inactive = score below 0.9.

Target: Estrogen receptor (Homo sapiens) (UniProt P03372)
Assay: OT_ER_ERaERa_1440: Odyssey Thera (OT) 24-hour HEK293T Protein-Complementation Assay for Estrogen Receptor-alpha/-alpha Homodimer (AID 2283349);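 also: hits raise fluorescence above DMSO for agonists and antagonists alike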
Procedure, shortened: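 Readout is the rise in mean fluorescence from reporter fragment complementation when ERα LBD (aa 310-547) units dimerize in HEK293T cells. Measured 24 h after dosing and analysed as increase over DMSO control.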

Sequence of Estrogen receptor (Homo sapiens) (P03372 whole entry, looked up): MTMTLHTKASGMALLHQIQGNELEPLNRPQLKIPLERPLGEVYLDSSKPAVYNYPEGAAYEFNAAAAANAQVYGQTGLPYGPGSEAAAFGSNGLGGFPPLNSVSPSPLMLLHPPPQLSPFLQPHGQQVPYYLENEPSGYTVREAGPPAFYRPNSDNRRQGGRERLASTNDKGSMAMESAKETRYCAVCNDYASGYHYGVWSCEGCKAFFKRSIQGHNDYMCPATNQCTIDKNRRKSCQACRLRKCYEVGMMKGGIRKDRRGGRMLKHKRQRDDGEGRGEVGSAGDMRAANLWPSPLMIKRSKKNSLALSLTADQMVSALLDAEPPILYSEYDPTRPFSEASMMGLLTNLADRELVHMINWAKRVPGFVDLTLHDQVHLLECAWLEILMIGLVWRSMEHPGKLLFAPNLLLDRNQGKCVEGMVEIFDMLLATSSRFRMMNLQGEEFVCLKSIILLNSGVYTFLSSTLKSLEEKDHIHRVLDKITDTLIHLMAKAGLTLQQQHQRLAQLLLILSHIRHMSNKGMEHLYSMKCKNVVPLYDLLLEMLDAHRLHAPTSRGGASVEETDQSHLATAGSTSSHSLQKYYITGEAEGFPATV

| Compound | outcome | AC50 |
| --- | --- | --- |
| COCc1nnc(-c2ccc[n+]([O-])c2)n1-c1c(Cl)c(Cl)cc2[nH]c(=O)c(=O)[nH]c12 | inactive |  |
| Cc1ccc(S(=O)(=O)NC(=O)NN2CCCCCC2)cc1 | inactive |  |
| O=C(O)CO | inactive |  |
| CC[C@H](C)C(=O)O[C@H]1C[C@H](O)C=C2C=C[C@H](C)[C@H](CC[C@@H](O)C[C@@H](O)CC(=O)O)[C@H]21 | inactive |  |
| c1ccc2ncccc2c1 | inactive |  |
| CCCCCOC(C)=O | inactive |  |
| C=CN1CCCC1=O | inactive |  |
| CC(C)c1nnc2ccc(-c3ocnc3-c3cc(F)ccc3F)cn12 | inactive |  |
| CCCCCCCC/C=C\CCCCCCCC(=O)OC[C@@H](O)[C@H]1OC[C@H](O)[C@H]1O | inactive |  |
| OCCNCCO |  | 11.9 µM (active) |
| CC(C)CC(C)O (stereo unspecified) | inactive |  |
| c1ccc2cc3ccccc3cc2c1 | inactive |  |
| NC(=O)N(O)[C@@H]1COc2cc(OCc3ccccc3)ccc21 | inactive |  |
| Cn1c(=O)c2[nH]cnc2n(C)c1=O | inactive |  |
| CCCc1ccccc1 | inactive |  |
| O=S(=O)(O)c1ccc(N=Nc2c(O)ccc3cc(S(=O)(=O)O)ccc23)cc1 | inactive |  |
| O=C(NO)C1(NS(=O)(=O)c2ccc(Oc3ccc(F)cc3)cc2)CCOCC1 | inactive |  |
| CNC(C)=O | inactive |  |

| Compound | outcome | AC50 |
| --- | --- | --- |
| CCCCN1C(=O)[C@@H]([C@H](O)C2CCCCC2)NC(=O)C12CCN(Cc1ccc(Oc3ccc(C(=O)O)cc3)cc1)CC2 | inactive |  |
| O=C(O)[C@H](O)[C@@H](O)C(=O)O | inactive |  |
| C[C@@H](Oc1ccc(CNC(=O)c2cccnc2Oc2ccc3c(c2)OCO3)c(F)c1)C(=O)O | inactive |  |
| CCCCOC(=O)c1ccccc1 | inactive |  |
| OC(CCl)CCl | inactive |  |
| CC1(C)C(=O)N(Cl)C(=O)N1Cl | inactive |  |
| CCCCCCCCCCCCCCO | inactive |  |
| CCOc1ccc2[nH]cc(C(=O)NCc3ccccc3)c(=O)c2n1 | inactive |  |
| CCCCCCCCN(C)C | inactive |  |
| NC(N)=O | inactive |  |
| CCCOc1ccc(S(=O)(=O)N2CCN(CC)CC2)cc1-c1nc2c(CC)n(Cc3ccccn3)nc2c(=O)[nH]1 | inactive |  |
| OC[C@H]1O[C@@](CO)(O[C@H]2O[C@H](CO)[C@@H](O)[C@H](O)[C@H]2O)[C@@H](O)[C@@H]1O | inactive |  |
| CCOC(N)=O | inactive |  |
| NC(=O)NN=Cc1ccc([N+](=O)[O-])o1 | inactive |  |
| OCc1ccccc1 | inactive |  |
| O=C(O)c1cccc(C(=O)O)c1 | inactive |  |
| O=S1(=O)CCCO1 | inactive |  |
| CC(C)CCCCCCOC(=O)C1CCCCC1C(=O)OCCCCCCC(C)C (stereo unspecified) | inactive |  |
